The whole screen tested about 2,300 compounds, of which about 30 (1%) were called active.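 Rule for the calls: active = activation of at least 30% at 10 µM; inactive = the rest.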 Only a sample is shown.
Assay: beacon detection-step fluorescence artefacts – biochemical, fluorescent molecular beacon, single concentration, artefact control for DNMT1 inhibitor project, confirmation (AID 602387);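 note: DNMT1 catalytic domain with a HinP1I cleavage step and a FAM/dabcyl DNA beacon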
Conditions: DNMT1 molecular beacon spectral interference counterscreen, fluorescence 485/520; at 10 µM; active compounds read high

| SMILES | activation (fluorescence interference) |
| --- | --- |
| CC1CN(C(=O)c2ccccc2NS(=O)(=O)c2cccc([N+](=O)[O-])c2)CC(C)O1 (centres undefined) | 1.08% (inactive) |
| COC(=O)CCCCC1=CCC2C(=O)C=C(O)C2C1 (centres undefined) | 10.1% (inactive) |
| O=C(COc1ccc(/C=N/NC(=O)c2ccc(O)cc2)cc1)Nc1ccc([N+](=O)[O-])cc1 | -12.5% (inactive) |
| COc1ccc(/C=C2\SC(=N)N(c3ccc(F)cc3)C2=O)cc1 | 2.19% (inactive) |
| O=C(COc1ccc([N+](=O)[O-])cc1)Nc1ccc(N2CCCC2)cc1 | 4.14% (inactive) |
| COc1ccc(NC(=O)CN(C)C(=O)c2cc(C3CC3)nn2-c2ccccc2)cc1 | 0.09% (inactive) |
| O=C(COC(=O)CCC(=O)c1cccs1)NCc1ccco1 | 2.99% (inactive) |
| Cc1ccc(CNC(=O)CSc2nnc3c(n2)[nH]c2ccc(F)cc23)cc1 | 3.05% (inactive) |
| NC(CSC(c1ccccc1)(c1ccccc1)c1ccc(-c2ccccc2)cc1)C(=O)O (centres undefined) | 5.09% (inactive) |
| C=Cc1ccc(C(=O)N2CCCC(CCC(=O)N3CCN(c4ccccn4)CC3)C2)cc1 (centres undefined) | -0.29% (inactive) |
| CCN1C(=O)c2cccc3c(N)ccc1c23 | 6.17% (inactive) |
| O=C(NNc1ccccn1)c1ccc(Cl)nc1 | 1.8% (inactive) |
| O=c1[nH]c(/C=C/c2cccc(Br)c2)nc2ccccc12 | -5.42% (inactive) |
| CN(Cc1nc2ccc(F)cc2[nH]1)Cc1nc(CC2CC2)no1 | 5.14% (inactive) |
| C=C(C)C(=O)Nc1cccc(C2=NOC3(C2)C[C@H](C(N)=O)N(C(=O)C(c2ccccc2)c2ccccc2)C3)c1 (some centres undefined) | -0.25% (inactive) |
| Oc1c(C(c2ccco2)N2CCC3(CC2)OCCO3)sc2ncnn12 (centres undefined) | 3.04% (inactive) |
| O=C(Nc1nc(-c2ccco2)c(-c2ccco2)s1)c1ccco1 | 6.11% (inactive) |
| CCCCNC(=O)CCn1c(=O)c2ccccc2n(Cc2cc(C)ccc2C)c1=O | 1.75% (inactive) |
| COc1ccc(OC)c(NC(=O)c2cc(-c3cc(F)ccc3OCC3CCCO3)n[nH]2)c1 (centres undefined) | 7.7% (inactive) |
| CCOC(=O)c1cccc(NC(=O)C2CCCN(S(=O)(=O)c3cnc[nH]3)C2)c1 (centres undefined) | 2.94% (inactive) |
| NNc1cccc(C=Cc2ccccc2)cc1=O | -0.89% (inactive) |
| Cc1ccc(-c2cc(C(=O)NCc3cn(C)nc3C)c3cc(Br)ccc3n2)cc1 | 2.74% (inactive) |
| C=CC1=C(C(=O)O)N2C(=O)[C@@H](NC(=O)/C(=N\OCC(=O)O)c3csc(N)n3)[C@H]2SC1 | 7.32% (inactive) |
| COc1ccc(OCC(=O)NNC(=O)c2ccc(-c3ccccc3)cc2)cc1 | 1.59% (inactive) |
| CCOc1ccccc1/C=c1\sc2nc(-c3ccco3)nn2c1=O | 3.15% (inactive) |
| CC1(C(=O)NS(=O)(=O)c2ccccc2)CCN1C(=O)C/C=C/c1ccccc1 (centres undefined) | -0.14% (inactive) |

| SMILES | activation (fluorescence interference) |
| --- | --- |
| CCN(C(=O)CSc1nc(N)cc(=O)[nH]1)C1CCS(=O)(=O)C1 (centres undefined) | 2.08% (inactive) |
| CCN1CCN(Cc2nc3c(c(=O)n(C)c(=O)n3C)n2CC(=O)c2ccccc2)CC1 | 2.13% (inactive) |
| CCOC(=O)N1CC=C2C(C#N)=C(N)C(C#N)(C#N)[C@H](c3cccs3)[C@H]2C1 | 9.6% (inactive) |
| O=C(Nc1cccc(F)c1)c1cc(-c2ccco2)nc2ccccc12 | 3.89% (inactive) |
| CCOc1cc(CN2CCCC(CO)(Cc3ccc(F)cc3F)C2)ccc1OC (centres undefined) | 4.08% (inactive) |
| COc1cccc(C(=O)Nc2ccc(N3CCCC3)cc2)c1 | 5.04% (inactive) |
| CC(Oc1ccccc1)C(=O)Nc1oc(-c2ccco2)c(-c2ccco2)c1C#N (centres undefined) | 0.87% (inactive) |
| Cc1ccc2[nH]c(=O)c(-c3nc4c(C)cccn4c3NCc3ccco3)cc2c1 | -3.31% (inactive) |
| Cc1cc2nc(-c3ccco3)c(Cc3cccc(F)c3)n2c(C)c1Br | 0.96% (inactive) |
| CC(=O)c1ccc(NC(=O)c2ccc3c(Cl)c4c(nc3c2)CCCC4)cc1 | -4.05% (inactive) |
| O=C(Oc1ccc(-c2nc(-c3ccccn3)no2)cc1)c1ccccc1 | -1.62% (inactive) |
| O=C(CCS(=O)(=O)c1ccc(Br)cc1)NCCc1ccc(Cl)cc1 | 1.71% (inactive) |
| Cc1ccccc1-n1cc(CNC(=O)CC2C(=O)NCCN2C/C=C/c2ccccc2)cn1 (centres undefined) | 1.73% (inactive) |
| O=C(COC(=O)c1ccc(F)cc1F)Nc1ncccn1 | 3.67% (inactive) |
| COc1ccc(CC(=O)Nc2ccc(-c3nnc(-c4ccccc4)o3)cc2)cc1 | -2.31% (inactive) |
| O=C1CCCC(O)=C1C=NCCc1ccccc1 | 5.41% (inactive) |
| c1coc(-c2nc3nc4ccccc4n3nc2-c2ccco2)c1 | 0.5% (inactive) |
| O/N=C1\CC2(Cc3nonc31)OCCO2 | 2.87% (inactive) |
| COc1ccc(NC(=O)CCn2ccnc2)c(OC)c1 | 5.11% (inactive) |
| Cc1ccc(N=C2NC(=O)/C(=C/C=C/c3ccco3)S2)cc1C | -1.63% (inactive) |
| O=C(Nc1cccc(-c2nc3ccccc3[nH]2)c1)c1ccc(C(=O)Nc2cccc(-c3nc4ccccc4[nH]3)c2)cc1 | -6.94% (inactive) |
| O=C(COC(=O)c1ccccc1O)NCc1ccco1 | 6.37% (inactive) |
| CCOc1ccc(CN2CCC(n3nccc3NC(=O)C3CC3)CC2)cc1CO | 3.5% (inactive) |
| Cc1ccc(-c2nnc(-c3ccc(NC(=O)c4cccs4)cc3)o2)cc1 | -3.03% (inactive) |
| Cc1ccccc1NC(=O)CN1C(=O)N/C(=C\c2cccn2-c2cccc(C(=O)O)c2)C1=O | -2.61% (inactive) |
| O=C(CCNC(=O)c1ccccc1)NN=Cc1ccc(Br)o1 | 2.53% (inactive) |

| SMILES | activation (fluorescence interference) |
| --- | --- |
| Nc1cc2c(cc1Br)-c1ccc(F)cc1C2=O | -1.05% (inactive) |
| COc1ccc2c(c1)c(=O)c(C(=O)c1ccc(Cl)cc1)cn2CC(=O)Nc1ccc(F)cc1 | -1.8% (inactive) |
| CCOC(=O)c1c(NC(=S)NC(=O)/C=C/c2cccs2)sc(C)c1C | 2.75% (inactive) |
| CC(C)(C)N(Cc1ccccc1)C(=O)c1ccncc1 | 4.75% (inactive) |
| CCc1ccc(NC(=O)CS(=O)CC(=O)NCCCc2ccccc2)cc1 (centres undefined) | 2.85% (inactive) |
| C=CC[C@@H](CC(=O)N[C@H](CO)Cc1ccccc1)C(=O)N[C@@H](COC(=O)[C@@H](CC=C)Cc1ccc(F)cc1)Cc1c[nH]c2ccccc12 | 10.2% (inactive) |
| Cc1nnc(N/N=C/c2cccs2)[nH]c1=O | 1.29% (inactive) |
| COc1ccc(C(=O)OCC(=O)Nc2cccc(C(C)=O)c2)cc1OC | 8.78% (inactive) |
| CC(=O)Nc1ccc(SCC(=O)NC(=O)c2ccc(Cl)cc2)cc1 | 4.23% (inactive) |
| O=C(CSc1nc2ccccc2c(=O)[nH]1)Nc1nc(-c2ccc(Br)cc2)cs1 | 1.36% (inactive) |
| CCNC(=O)C1CCCN(C(=O)c2cc(F)ccc2C)CC1 (centres undefined) | 5% (inactive) |
| NC1=CC(=O)C(=O)c2cccnc21 | 34.8% (active) |
| CC(=O)Nc1ccccc1Sc1ccc2c3c(cccc13)C(=O)N(c1ccc(C)cc1)C2=O | 2.58% (inactive) |
| O=C(CN1CCCSc2ccccc21)N1CCN(S(=O)(=O)c2cccc(F)c2)CC1 | 2.83% (inactive) |
| Cc1ccc2cc(C)c(N3CCC(C)CC3)nc2c1 | 2.52% (inactive) |
| Cc1onc(-c2ccccc2)c1C(=O)Nc1ccccc1C#N | 3.12% (inactive) |
| COc1ccc(Br)cc1/C=N/Nc1ccc(S(=O)(=O)Nc2ccccc2C(=O)O)cc1[N+](=O)[O-] | -9.44% (inactive) |
| Cc1ccc(C(=O)NNC(=O)c2cc3cc4ccccc4nc3s2)cc1 | 4.21% (inactive) |
| O=C(CCN1C(=O)C2C3C=CC(C3)C2C1=O)Nc1ccccc1F (centres undefined) | 1.81% (inactive) |
| C/C(=N\Nc1ccc(S(N)(=O)=O)cc1[N+](=O)[O-])c1cccs1 | 0.04% (inactive) |
| CS(=O)(=O)c1ccc2c(c1)SC1=NC(=O)/C(=C/c3ccco3)C(=N)N12 | 1.32% (inactive) |
| c1ccc2cc3c(NCCN4CCOCC4)ccnc3cc2c1 | -0.48% (inactive) |
| CCC/C=C(\CCC)C(NC(=O)Cc1ccccc1)c1ccc(C(=O)OC)cc1 (centres undefined) | 2.66% (inactive) |
| COc1cc(-c2nnc(NC(=O)CS(=O)(=O)c3ccc(Cl)cc3)o2)cc(OC)c1OC | 5.03% (inactive) |
| C=CCn1c(=NC(=O)c2ccc(S(=O)(=O)N3CCCC3)cc2)sc2cc(NC(C)=O)ccc21 | -2.75% (inactive) |
| CN(C)/C=C(/C(=O)c1ccc(Cl)cc1)S(=O)(=O)c1ccccc1 | 1.79% (inactive) |

| SMILES | activation (fluorescence interference) |
| --- | --- |
| CN(CCOc1ccccc1)C(=O)c1cc(-c2ccco2)nc2ccccc12 | 3.34% (inactive) |
| COc1ccc2[nH]c(=O)c(-c3noc(-c4ccc(F)cc4)n3)cc2c1 | -3.37% (inactive) |
| CC(C)(C)NC(=O)CSC(=Nc1ccccc1F)NC#N | 8.71% (inactive) |
| COc1ccc(Cl)cc1NC(=O)CCS(=O)(=O)c1ccc(Br)cc1 | 3.16% (inactive) |
| COc1ccc(CC(=O)Nc2ccc(-c3nnc(-c4ccc(C)cc4)o3)cc2)cc1 | -5.84% (inactive) |
| Cc1ccc(/C=C/C(=O)Nc2ccc([N+](=O)[O-])c(NC(=O)/C=C/c3ccc(C)o3)c2)o1 | -0.1% (inactive) |
| CC1(C)Cc2nc3sc4c(SCC(=O)NC(c5ccccc5)c5ccccc5)ncnc4c3cc2CO1 | 1.08% (inactive) |
| O=C(c1ccc(CS(=O)(=O)c2ccccc2)o1)N1CCN(c2ccccc2)CC1 | -0.52% (inactive) |
| CCc1nn(-c2cc(Oc3cccc4ccccc34)nc(-c3ccccc3)n2)c(N)c1C#N | 1.42% (inactive) |
| COc1ccc(-n2c(SCC(=O)Nc3sc4c(c3C#N)CCCC4)nnc2-c2ccc(O)cc2)cc1 | 1.12% (inactive) |
| Cc1cc(O)c(C(=O)/C=C/c2c(F)c(F)c(F)c(F)c2F)c(=O)o1 | 6.03% (inactive) |
| CCOC(=O)C(NC(=O)CC(C)C)(Nc1sc2c(c1C(N)=O)CCCC2)C(F)(F)F (centres undefined) | 6.15% (inactive) |
| N#Cc1ccccc1CN1C(=O)S/C(=C/c2cccn2-c2cccc(C(=O)O)c2)C1=O | 1.4% (inactive) |
| O=C(c1cccs1)N1CCC(c2nc3ccccc3s2)CC1 | 4.65% (inactive) |
| CCCCCCc1cc2cc(-c3nnc(-c4ccccc4)o3)c(=O)oc2cc1O | -8.15% (inactive) |
| COc1ccc(C(=O)/C=C/c2ccc(-c3ccccc3)cc2)cc1CSCC(=O)O | -0.97% (inactive) |
| c1ccc2cc3[nH]c(CN4CCCCC4)nc3cc2c1 | 5.49% (inactive) |
| CCOc1cc(NC(=O)c2ccco2)c(OCC)cc1NC(=O)COc1ccccc1 | -8.28% (inactive) |
| CSc1ccc(CNC(=O)c2ccc(NC(=O)C3=CSCCO3)cc2)cc1 | 4.08% (inactive) |
| COc1ccc2sc(-c3ccc(S(C)(=O)=O)cc3)c(-c3ccc(C(N)=O)cc3)c2c1 | 4.53% (inactive) |
| COc1ccc(Cc2nnc(NC(=O)Cc3cccs3)s2)cc1 | -0.3% (inactive) |
| CCOC(=O)/C(C#N)=C/c1ccc(OCC(=O)Nc2ccccc2)c(OC)c1 | 6.65% (inactive) |
| O=C(COC(=O)/C=C/c1cn(-c2ccccc2)nc1-c1cccnc1)Nc1ccc(Cl)cc1Cl | -2.13% (inactive) |
| O=C(Cn1nnc(-c2ccccc2)n1)N/N=C/c1ccc(-c2ccc(Cl)cc2)o1 | 3.12% (inactive) |
| Cc1ccc(Cc2cncc(O)c2)cc1S(=O)(=O)O | 5.41% (inactive) |
| C=CCn1c(=S)[nH]c2scc(-c3ccco3)c2c1=O | -3.16% (inactive) |

Reference: PubChem BioAssay AID602387 (Sanford-Burnham Center for Chemical Genomics, 2012)
